Out of some 28,000 compounds screened, about 410 (1.5%) were called active. Rule as the data show it: active = activation above about 52%; inconclusive = no clear call, values can overlap the other calls; inactive = below that. Many of the other results were omitted from the sample, so actives are more common in it than they were.
Assay: mutant p53 pathway re-activators, primary screen, cell-based, SW480, luciferase, single point, HTS (AID 624151)
Conditions: SW480 PUMA-promoter luciferase, p53 mutant reactivation; at 9.98 µM; hits give high values

Question: Which activation does the source give for `COCC#Cc1ccc2c(c1)O[C@H](CN(C)Cc1ccc3c(c1)OCO3)[C@H](C)CN([C@H](C)CO)S2(=O)=O` here?
Answer: The activation was 12.5% (inactive).

Question: With `Cc1ccc(C(=O)Oc2ccc(C(=O)CSc3nc4ccccc4o3)cc2)cc1` as the compound, how does the activation read?
Answer: The activation was 45.6% (inactive).

Question: For `Cc1ccc(C)c(OCC(=O)Nc2ccccc2C#N)c1`, which activation is on record?
Answer: The activation was 121% (active).

Question: For `Cc1ccc(-c2nc3cc(NC(=O)COc4ccc([N+](=O)[O-])cc4)ccc3o2)cc1C`, which activation is on record?
Answer: The activation was 21.6% (inactive).

Question: For `COc1cc(CO)cc(Cl)c1OCc1cccc([N+](=O)[O-])c1`, which activation is on record?
Answer: Its activation is 0.353% (inactive).

Question: With `CCOc1csc2nc(C)cc(C)c12` as the compound, how does the activation read?
Answer: Its activation is 7.54% (inactive).

Question: For `Cc1cccc(NC(=O)CSc2nnc3c4ccccc4nc(-c4ccccc4)n23)c1`, which activation is on record?
Answer: Its activation is 13.8% (inactive).

Question: With `CC(C)CC#Cc1cnc2c(c1)C(=O)N([C@@H](C)CO)C[C@H](C)[C@@H](CN(C)Cc1ccccc1C(=O)O)O2` as the compound, how does the activation read?
Answer: Its activation is -10.9% (inactive).

Question: With `O=C(CSc1nnc(-c2ccncc2)n1-c1ccccc1)Nc1ccc(Cl)c(Cl)c1` as the compound, how does the activation read?
Answer: The activation was 16.3% (inactive).

Question: For `CCCC#Cc1cnc2c(c1)C(=O)N([C@H](C)CO)C[C@@H](C)[C@@H](CN(C)C(=O)Nc1ccccc1OC)O2`, which activation is on record?
Answer: Its activation is -6.47% (inactive).

Question: Which activation does the source give for `Cc1cc([N+](=O)[O-])nn1CC(=O)NC(C)C` here?
Answer: Its activation is -1.03% (inactive).

Question: With `O=C(C[C@H]1C[C@@H]2c3cc(NS(=O)(=O)c4ccc(F)cc4)ccc3O[C@@H]2[C@@H](CO)O1)NCc1cccc(F)c1` as the compound, how does the activation read?
Answer: The activation was -7.78% (inactive).

Question: Which activation does the source give for `CC(=O)Nc1ccc(NC(=O)COc2ccccc2C(=O)Nc2cccc(Cl)c2Cl)cc1` here?
Answer: The activation was -38.7% (inactive).

Question: Which activation does the source give for `CCCNC(=O)N(C)C[C@@H]1Oc2ncc(-c3cccc(C#N)c3)cc2C(=O)N([C@@H](C)CO)C[C@H]1C` here?
Answer: Its activation is 0.271% (inactive).

Question: Which activation does the source give for `C[C@H]1CN([C@@H](C)CO)C(=O)c2cc(/C=C/c3ccccc3)cnc2O[C@@H]1CN(C)C(=O)c1ccc(F)cc1` here?
Answer: The activation was 5.51% (inactive).

Question: For `COc1cc(NC(=O)COc2cc(C)c(Br)c(C)c2)c(OC)cc1Cl`, which activation is on record?
Answer: The activation was 0.202% (inactive).

Question: With `O=C(NCc1ccco1)C1CCCN(S(=O)(=O)c2ccccc2)C1` (stereo unspecified) as the compound, how does the activation read?
Answer: The activation was -15.8% (inactive).

Question: Which activation does the source give for `CCn1c(SCC(=O)Nc2ccc3c(c2)OCCO3)nnc1-c1ccncc1` here?
Answer: The activation was -4.36% (inactive).

Question: For `O=C(CSc1nnc(-c2ccccc2F)n1-c1ccccc1)Nc1ccc(Br)cc1`, which activation is on record?
Answer: The activation was -2.35% (inactive).

Question: Which activation does the source give for `COc1cc([C@H](Cc2ccccc2)NC(C)=O)oc(=O)c1` here?
Answer: The activation was 12.8% (inactive).

Question: Which activation does the source give for `O=C(C[C@@H]1C[C@H]2c3cc(NC(=O)NC4CCCC4)ccc3O[C@H]2[C@H](CO)O1)NCc1cc(F)ccc1F` here?
Answer: Its activation is -2.6% (inactive).

Question: With `O=C(CS(=O)(=O)c1ccccc1)Nc1ccccc1O` as the compound, how does the activation read?
Answer: Its activation is 7.6% (inactive).

Question: With `C[C@H]1CN([C@@H](C)CO)C(=O)c2cc(C#CCN(C)C)cnc2O[C@H]1CN(C)C(=O)Cc1ccccc1` as the compound, how does the activation read?
Answer: The activation was -0.24% (inactive).

Question: Which activation does the source give for `C[C@@H]1CN([C@H](C)CO)S(=O)(=O)c2ccc(C#CC3CC3)cc2O[C@H]1CN(C)C(=O)C1CCCCC1` here?
Answer: Its activation is -13.7% (inactive).

Question: For `O=C(CN1CCOCC1)Nc1ccc(NC(=O)CN2CCOCC2)c(Cl)c1`, which activation is on record?
Answer: The activation was -19.4% (inactive).

Question: Which activation does the source give for `CC(NS(=O)(=O)c1ccc(F)cc1)C(=O)Nc1ccc(I)cc1` (stereo unspecified) here?
Answer: Its activation is -13.8% (inactive).

Question: Which activation does the source give for `Cn1nc(CC(=O)Nc2ccc3c(c2)oc2ccccc23)c2ccccc2c1=O` here?
Answer: Its activation is -34.2% (inactive).

Question: With `CCCN(C)C[C@H]1Oc2ncc(C#CCOC)cc2C(=O)N([C@@H](C)CO)C[C@H]1C` as the compound, how does the activation read?
Answer: The activation was 6.77% (inactive).

Question: With `COc1ccc(C(=O)CCC(=O)Nc2ccc(Br)cc2)cc1` as the compound, how does the activation read?
Answer: Its activation is -1.31% (inactive).

Question: For `Cc1cc2oc(C(=O)Nc3sc4c(c3C(=O)NCc3ccco3)CCC4)c(C)c2cc1C`, which activation is on record?
Answer: Its activation is -5.36% (inactive).

Question: With `CCCNC(=O)N(C)C[C@H]1Oc2ncc(-c3ccccc3F)cc2C(=O)N([C@@H](C)CO)C[C@H]1C` as the compound, how does the activation read?
Answer: Its activation is 1.17% (inactive).

Question: Which activation does the source give for `COc1ccccc1-c1cnc2c(c1)C(=O)N([C@@H](C)CO)C[C@@H](C)[C@@H](CN(C)C(=O)c1cccnc1)O2` here?
Answer: The activation was 2.65% (inactive).

Question: Which activation does the source give for `COc1ccc(NC(=O)CSC2CC(=O)N(c3ccc(F)cc3)C2=O)cc1` (stereo unspecified) here?
Answer: The activation was -1.05% (inactive).

Question: For `Cc1nc(SCC(=O)Nc2ccc(C(=O)O)cc2)[nH]c(=O)c1C`, which activation is on record?
Answer: Its activation is -11.8% (inactive).

Question: With `CS(=O)(=O)N(CC(=O)Nc1ccccc1C(=O)N1CCOCC1)c1ccc(I)cc1` as the compound, how does the activation read?
Answer: The activation was 9.09% (inactive).

Question: Which activation does the source give for `COc1ccc(S(=O)(=O)N(C)C[C@H]2OCCCC[C@@H](C)Oc3ccc(NC(=O)NC(C)C)cc3C(=O)N([C@H](C)CO)C[C@H]2C)cc1` here?
Answer: The activation was -3.86% (inactive).

Question: Which activation does the source give for `CCCC#Cc1ccc2c(c1)O[C@@H](CN(C)CC1CC1)[C@@H](C)CN([C@H](C)CO)S2(=O)=O` here?
Answer: Its activation is 1.22% (inactive).

Question: For `COCC#Cc1cnc2c(c1)C(=O)N([C@H](C)CO)C[C@H](C)[C@@H](CN(C)C(=O)Nc1cc(F)ccc1F)O2`, which activation is on record?
Answer: Its activation is 13.3% (inactive).

Question: With `COc1ccccc1-c1nnc(SCC(=O)Nc2ccccc2)o1` as the compound, how does the activation read?
Answer: The activation was 28.3% (inactive).

Question: For `O=C(CS(=O)(=O)Cc1ccccc1)Nc1cccnc1`, which activation is on record?
Answer: Its activation is -13.2% (inactive).

Question: Which activation does the source give for `COc1ccc(OC)c2c1CC(C)(C)N=C2SC` here?
Answer: The activation was -18.5% (inactive).

Question: Which activation does the source give for `O=C(NCc1ccccn1)C(=O)Nc1cccc(Cl)c1Cl` here?
Answer: Its activation is 63.9% (active).

Question: Which activation does the source give for `CS(=O)(=O)N(CC(=O)Nc1cc(C(F)(F)F)ccc1Cl)c1ccccc1Br` here?
Answer: Its activation is -13.9% (inactive).

Question: For `Cc1ccc(N(CC(O)CN2C(=O)NC(C)(C)C2=O)S(=O)(=O)c2ccccc2)cc1` (stereo unspecified), which activation is on record?
Answer: The activation was 22.6% (inactive).

Question: For `COc1ccc(C(=O)CSc2nnc(-c3cccc(C)c3)n2-c2ccccc2)cc1`, which activation is on record?
Answer: The activation was -17.1% (inactive).

Question: Which activation does the source give for `O=C(Nc1ccc(-c2nc3ccccc3o2)c(O)c1)c1ncn[nH]1` here?
Answer: Its activation is -35% (inactive).

Source: PubChem BioAssay AID624151 (Broad Institute, 2012)
